From PubChem
ATG4B inhibitor = inhibitors of human ATG4B cysteine protease; Q9Y4P1; ATG4B cleavage of LC3-PLA2, NBD-HPC fluorescence, 1 h; inhibition, % at 8.33 µM; 0.51% of 340,000 active; AID 504462; in the data active means inhibition above about 40%
DSG3 Ab inh = human desmoglein-3 autoantibody binding inhibition; DSG3-coupled beads, scFv-anti-DSG3-GFP binding, flow cytometry; active compounds read low; binding (percent of control), % at 10 µM; 0.48% of 310,000 active;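 active means binding more than 3 SD below its plate's average and above zero; inconclusive means below that plate limit but binding exactly zero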;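 further: hits lower antibody fragment binding to DSG3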
Target sequence (P32926 whole entry, looked up, the tested form may be a part): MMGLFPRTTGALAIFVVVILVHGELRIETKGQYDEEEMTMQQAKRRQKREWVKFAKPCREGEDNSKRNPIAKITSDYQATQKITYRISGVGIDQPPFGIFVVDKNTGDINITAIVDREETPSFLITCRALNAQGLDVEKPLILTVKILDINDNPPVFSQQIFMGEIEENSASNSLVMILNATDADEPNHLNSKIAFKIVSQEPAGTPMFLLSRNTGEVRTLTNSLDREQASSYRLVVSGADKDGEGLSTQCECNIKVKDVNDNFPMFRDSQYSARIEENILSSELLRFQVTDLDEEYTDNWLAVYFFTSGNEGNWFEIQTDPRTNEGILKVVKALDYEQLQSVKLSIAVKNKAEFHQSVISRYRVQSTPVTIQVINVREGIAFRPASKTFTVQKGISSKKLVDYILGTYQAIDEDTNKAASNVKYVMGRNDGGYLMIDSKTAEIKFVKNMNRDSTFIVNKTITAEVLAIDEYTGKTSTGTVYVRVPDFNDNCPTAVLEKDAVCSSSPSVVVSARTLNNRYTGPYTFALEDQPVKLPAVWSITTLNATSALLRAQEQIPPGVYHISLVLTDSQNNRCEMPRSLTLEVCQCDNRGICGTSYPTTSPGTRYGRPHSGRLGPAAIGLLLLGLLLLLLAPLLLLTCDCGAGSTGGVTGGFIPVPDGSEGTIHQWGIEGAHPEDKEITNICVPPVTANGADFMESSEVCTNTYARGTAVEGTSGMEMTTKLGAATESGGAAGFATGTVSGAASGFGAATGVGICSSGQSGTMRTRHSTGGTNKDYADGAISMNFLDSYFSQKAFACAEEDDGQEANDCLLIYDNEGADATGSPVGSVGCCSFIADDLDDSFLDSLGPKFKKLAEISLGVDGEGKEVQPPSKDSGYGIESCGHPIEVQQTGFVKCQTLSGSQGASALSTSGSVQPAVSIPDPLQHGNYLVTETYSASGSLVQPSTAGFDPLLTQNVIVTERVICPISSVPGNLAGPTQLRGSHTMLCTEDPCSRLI
Vif inh = HIV Vif inhibition | HEK293T cells, Vif self-association by quenched fluorescence, imaging, 24 h | inhibition, % at 7.49 µM | 0.35% of 340,000 active; in the data active means inhibition above about 50%, passing the limit was not always enough; inconclusive means no clear call, values can overlap the other calls; inactive means below about 31%
NSD2 inh = inhibitors of human histone methyltransferase NSD2; O96028; NSD2 peptide methylation, AlphaScreen, 120 min; inhibition, % at 12.5 µM; 0.54% of 310,000 active; AID 743445; in the data active means inhibition above about 50%
Glyco luc inh = blocks N-linked glycosylation in D54 reporter cells | D54 ERlucT glycosylation luciferase reporter, 24 h; percent of 100 nM tunicamycin response | reporter increase, % at 12.5 µM | 0.23% of 360,000 active | AID 588692;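 active means mean luciferase reporter signal, scaled so untreated is 0 and the glycosylation-blocking control 100, at or above a set limit in every replicate; inconclusive means mean reaches the limit but not every replicate does; inactive means mean below the limit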;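 further: luciferase carries N-glycosylation sites so blocking glycosylation raises the light; 0% = median of neutral control wells and 100% = median of 100 nM tunicamycin wells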
CaV13 ICDI inh = Primary screen for inhibitors of IQ motif and Ca2+-dependent inactivation inhibitor domain binding in CACNA1D, Förster resonance energy transfer in living cells, …; HEK cells, CFP/YFP FRET ICDI-IQ, plate reader, 10 min; percent FRET-ratio fall versus neutral wells; inhibition, % at 12.3 µM; 0.098% of 340,000 active;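 active means mean replicate inhibition of at least 30% and at least 1% of replicates passing that level; inconclusive means only one of the two criteria is met; inactive means neither criterion is met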;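 further: 0% = median of the neutral control wells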
* = called active by the depositor; ? = inconclusive; . = not tested or not shown; + = active, no number. Sampled rows, rich in hits. Any-hit rate of the full collection: about 1.9%.

SMILES	ATG4B inhibitor	DSG3 Ab inh	Vif inh	NSD2 inh	Glyco luc inh	CaV13 ICDI inh
CCCOC(=O)c1cc(-c2ccc(/C=C3/C(=O)N(C)C(=O)C(C#N)=C3C)o2)ccc1Cl	17.6	103.5	-4.3	.	1.7	.
COc1ccc(-c2nc(CS(=O)(=O)CC(=O)NC3CCCCCC3)c(C)o2)cc1	0.2	106.9	-2.9	4.8	-0.7	-2.8
CCCN1CCN(C(=O)c2ccc(CS(=O)c3ccc(Br)cc3)o2)CC1 (stereo not drawn)	.	97.8	2.0	3.8	-4.1	35.1*
CC(C)(C)c1ccc(C(=O)N2CCN(CCNC(=O)C(=O)NCc3ccc(Cl)cc3)CC2)cc1	-0.3	95.8*	-12.9	.	-7.0	.
CSc1ncccc1C(=O)OCc1ccc([N+](=O)[O-])cc1	-5.8	79.4*	18.9	-4.1	-0.2	-7.5
CCCCCCC(=O)N(O)C1CC(=O)N(c2ccc(Cl)cc2)C1=O (stereo not drawn)	-3.4	110.7	-0.8	0.0	60.5*	-19.8
O=C(Cn1nnc(-c2ccccc2NC(=O)c2ccco2)n1)Nc1ccccc1	-1.7	6.9*	-11.3	.	6.3	.
Cc1cc(NC(=O)CSc2ccc(-c3nc4cc(C)c(C)cc4[nH]3)cn2)no1	-6.6	104.8	-8.9	.	44.2*	.
Cc1cccn2c(=O)c3cc(C#N)c(=NC(=O)c4cccs4)n(CC(C)C)c3nc12	3.7	.	-6.2	2.4	3.2	+
COc1ccc(N=CC2=C(O)c3ccccc3C2=O)cc1	-1.2	97.2	3.1	0.1	-15.9	-5.2
COc1ccc(C(=O)N(CC2CCCO2)C(C(=O)NCCC(C)C)c2ccc(C)cc2)cc1OC (stereo not drawn)	3.5	87.0*	-4.6	-1.0	0.3	-4.9
COc1ccc(CNC(=O)CN2C(=O)NC(c3ccccc3)(c3ccccc3)C2=O)cc1	-2.6	116.6	110.2*	1.0	2.0	-6.0
NC(=O)COC(=O)c1cccc(S(=O)(=O)N2CCN(c3ccc(F)cc3)CC2)c1	0.0	100.8	0.6	-3.1	0.2	-4.9
CC(C)c1ccc(S(=O)(=O)/N=C2\C=C(NS(=O)(=O)c3ccccc3)C(=O)c3ccccc32)cc1	-29.5	91.6	-1.9	112.1*	3.4	-7.1
Cc1cc(Nc2cccc(Cl)c2)nc(NCc2ccccc2)n1	36.1	108.0	-1.3	-3.1	-3.5	-4.3
Cc1ccc(NC2=C(N3CCCCC3)C(=O)c3ccccc3C2=O)cc1	-3.5	119.8	-1.1	50.7*	1.7	.
COc1ccc(-c2coc3c(C(=O)Nc4cccc(C(C)=O)c4)cccc23)c(C)c1	.	.	149.9*	-0.9	-3.9	-10.7
COc1ccc(-c2cc3cc(OC)c(OC)cc3cn2)cc1OC	-14.7	.	2.3	0.2	5.9	-4.0
COc1ccc(/C=N/NC(=O)c2ccn[nH]2)cc1Cn1cc([N+](=O)[O-])cn1	7.0	105.2	-0.7	-1.1	0.7	-4.3
COc1ccc(-c2nc3ccccc3c(=O)n2N)cc1	9.1	96.5	0.6	-0.1	0.8	-6.2
CCc1ccc(S(=O)(=O)/N=C2\C=C(NS(=O)(=O)c3ccccc3)C(=O)c3ccccc32)cc1	-1.0	49.3*	7.1	127.7*	1.3	-14.8
CCc1ccc(C2C(C#N)=C(N)SC(N)=C2C#N)s1	0.0	124.7	76.9*	.	0.3	.
COC(=O)C(C(C)=O)C1=C/C(=N\S(=O)(=O)c2ccc(C)cc2)c2ccccc2C1=O (stereo not drawn)	-5.4	106.1	17.3	.	1.1	.
O=C(CCC(=O)N1CCN(c2ccccc2F)CC1)N1CCN(c2ccccc2)CC1	-11.5	77.0*	-13.1	-1.9	-0.2	-3.3
O=C(COc1ccc(Cl)cc1Cl)NN=C1c2ccccc2-c2ccccc21	-4.5	99.8	1.8	-2.6	2.7	-5.3
SMILES	ATG4B inhibitor	DSG3 Ab inh	Vif inh	NSD2 inh	Glyco luc inh	CaV13 ICDI inh
O=C(Nc1nncs1)c1ccc(N2C(=O)C3C4C=CC(C4)C3C2=O)cc1 (stereo not drawn)	-5.8	.	-8.3	6.7	-1.9	-4.4
Cc1ccc2[nH]c(O)c(N=NC(=O)c3ccc(NS(=O)(=O)c4cccs4)cc3)c2c1	4.7	113.4	-0.5	0.3	3.7	-13.3
NC(=O)C1CCN(C(=O)/C=C/c2cccc(Br)c2)CC1	-7.4	100.2	-14.3	2.4	-0.9	5.7
COc1cccc(/C=C/C(=O)c2ccc[nH]2)c1	9.9	96.6	10.7	-5.2	-8.5	-4.9
COc1cccc(-c2cc(C(=O)Nc3c(C)n(C)n(-c4ccccc4)c3=O)no2)c1	9.2	92.9	2.8	.	0.1	-3.8
Cc1ccc(-c2nc3cc(C)c(Br)c(C)n3c2CC(C)(C)C)cc1	.	.	.	.	1.7	-6.0
O=C(NCCCN1CCc2ccccc2C1)C1CCN(c2nnc(-n3cccc3)s2)CC1	-6.9	104.3	-0.9	.	-2.1	-4.3
CC1(C(=O)NS(=O)(=O)C2CC2)CCN(C(=O)c2ccccc2OC(F)(F)F)C1 (stereo not drawn)	.	.	.	-4.6	1.6	-9.3
COc1ccc(NC(=O)NCc2ccc3c(c2)OCO3)cc1	-5.7	82.0*	-1.5	-1.2	-0.2	-6.4
Cc1cc(Cl)c(Cl)cc1S(=O)(=O)NCCCn1ccnc1	-5.0	96.1	-0.1	-1.5	0.0	-19.3
CC(C)CN1CCN(Cc2nc(C(C)C)cs2)CC1CCO (stereo not drawn)	21.1	-8.8*	-1.6	9.3	-1.2	-2.7
CCc1nc(SCC(=O)c2ccccc2)c2ccccc2n1	13.3	101.0	12.5	20.5	3.1	39.4*
O=C(CSc1ccc(Cl)cc1)N1CCN(c2c(Cl)cccc2[N+](=O)[O-])CC1	39.0	98.6	-11.4	-1.5	-3.3	.
C[C@H](CO)N1C[C@H](C)[C@H](CN(C)S(=O)(=O)c2cn(C)cn2)Oc2ccc(NC(=O)Nc3ccc(C(F)(F)F)cc3)cc2CC1=O	-8.2	95.9	5.3	.	59.8*	-10.3
O=C(COC(=O)c1ccccc1O)NC12CC3CC(CC(C3)C1)C2	-2.1	.	4.7	-2.0	0.9	-4.4
CN(C)c1ccc(NC(=O)c2cccc([N+](=O)[O-])c2)c2ccccc12	1.4	107.7	-0.6	8.1	4.8	-20.3
c1ccc(SCCN2CCc3ccccc3C2)cc1	4.4	83.7	36.8	3.2	1.1	-5.1
COc1ccc(S(=O)(=O)/N=C2\C=C(Nc3ccc(O)cc3)C(=O)c3ccccc32)cc1	26.7	95.5	-7.9	50.9*	-19.0	-4.1
CCOc1c(C(N)=O)c(-c2ccccc2)c2c(=O)[nH]c3ccccc3n12	-8.2	93.1	31.7*	2.2	0.6	.
COc1ccc(NC(=O)CN(c2ccc(OC)cc2)S(=O)(=O)c2c(C)nn(C)c2C)cc1	3.7	-9.2*	3.4	-1.3	-0.6	-3.5
CCN(CC(=O)NCc1cccs1)C(=O)C(c1ccccc1)c1ccccc1	-6.0	99.1	-13.0	-2.1	-3.3	-2.1
Cc1ccc(NC(=O)C2(C)CCN2Cc2ccc(OC(C)C)cc2)cc1 (stereo not drawn)	.	.	-3.5	-4.9	0.6	-4.6
CC(O)[C@H](NC(=O)C1CCN(C(=O)[C@H](Cc2ccccc2)NC(=O)OC(C)(C)C)CC1)C(=O)O (stereo partly drawn)	1.2	105.9	-2.4	-0.3	1.8	-2.9
